Screens (PubChem)
This excerpt belongs to a sample that is enriched for hits.
15-hLO-2 inh = qHTS Assay for Inhibitors of 15-hLO-2 (15-human lipoxygenase 2); AID 881, 2007; 0.56% of 110,000 active; Potency, µM (series often up to 57.1 µM), for inactives: at the top dose activity change, negative = inhibition, usual class: inhibitors; purified 15hLO-2, xylenol orange hydroperoxide absorbance; further: nearly all actives have a fitted effect of over 60% in size
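Enzyme 50 nM, AA 45 uM, 25 mM Hepes pH 7.5 + 0.01% Triton X-100; cpd preinc 15 min RT, rxn 90 min RT; stop/detect with 200 uM XO + 300 uM Fe(II) in 50 mM H2SO4, 30 min; A573/A405.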
12-hLO inh = qHTS Assay for Inhibitors of 12-hLO (12-human lipoxygenase) | Polyunsaturated fatty acid lipoxygenase ALOX12 (Homo sapiens), P18054 | purified 12-hLO, xylenol orange hydroperoxide absorbance | Potency, µM (titrated, usually from 57.1 µM), inactives show at the top dose activity change, negative = inhibition, usual class: inhibitors | 0.12% of 150,000 active | AID 1452, 2008; further: nearly all actives have a fitted effect of over 55% in size
Target sequence (P18054 whole entry, looked up): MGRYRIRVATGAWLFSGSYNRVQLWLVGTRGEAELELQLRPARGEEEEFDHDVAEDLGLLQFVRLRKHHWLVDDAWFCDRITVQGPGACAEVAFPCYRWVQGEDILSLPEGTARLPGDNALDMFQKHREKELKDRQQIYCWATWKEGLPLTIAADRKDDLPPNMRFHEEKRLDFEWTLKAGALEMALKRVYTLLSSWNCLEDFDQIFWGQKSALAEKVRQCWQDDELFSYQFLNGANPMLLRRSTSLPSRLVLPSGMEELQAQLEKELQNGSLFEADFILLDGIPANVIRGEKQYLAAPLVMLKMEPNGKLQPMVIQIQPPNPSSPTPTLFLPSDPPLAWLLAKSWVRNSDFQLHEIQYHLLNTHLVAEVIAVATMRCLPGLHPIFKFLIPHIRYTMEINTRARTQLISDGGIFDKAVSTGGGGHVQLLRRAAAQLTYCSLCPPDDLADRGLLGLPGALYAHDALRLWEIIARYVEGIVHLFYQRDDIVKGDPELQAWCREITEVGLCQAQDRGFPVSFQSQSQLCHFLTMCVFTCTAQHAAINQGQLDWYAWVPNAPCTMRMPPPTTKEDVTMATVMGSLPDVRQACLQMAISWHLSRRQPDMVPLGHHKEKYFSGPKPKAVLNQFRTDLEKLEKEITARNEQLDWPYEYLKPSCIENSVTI
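Hydroperoxide output read as Fe(III)-xylenol orange absorbance, 573-to-405 nm ratio, after 30 min reaction with 40 uM arachidonic acid. Enzyme: 150 nM purified human 12hLO, 15 min compound preincubation; 25 mM Hepes pH 7.0, room temperature.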
* hit, by the source's call; ? = inconclusive; . = not tested or not shown; [ ] = another dose, or the depositor's remark. The call rests on the fitted dose curve; in most records, active means well fitted curve in the direction sought with a large enough effect; inconclusive means small, poorly fitted or top-dose-only effect, or another doubt; inactive means no such curve, though single readings can be large; an effect the other way counts as inactive or inconclusive. On the % scale 0 is the no-effect control and ±100 the full control effect; potency means the concentration at half of the fitted maximal effect.

SMILES	15-hLO-2 inh	12-hLO inh
CN1CCc2c(cc(O)c(O)c2Cl)[C@H](c2cccc(Cl)c2)C1	?	-11%
Cc1ccc(N2C(=O)/C(=C\c3ccco3)SC2=S)cc1	?	7.9µM*
O=C1C(=O)N(Cc2ccc(Cl)c(Cl)c2)c2ccccc21	7.9µM*	?
CC1=NOC(=O)/C1=C\c1ccc(-c2cc(Cl)ccc2Cl)o1	2µM*	-5%
Cn1cccc1/C=N/n1c(-c2ccc(C(C)(C)C)cc2)n[nH]c1=S	10µM*	?
CC1CCN(c2ccccc2NC(=S)NC(=O)c2ccc(-c3cccc([N+](=O)[O-])c3)o2)CC1	16µM*	-6%
CCOC(=O)C1=C(c2ccccc2)NC(=S)NC1c1cccc([N+](=O)[O-])c1 (centres undefined)	.	-17%
CNC(=O)[C@@H]1O[C@@H](n2cnc3c(NCc4cccc(I)c4)ncnc32)[C@H](O)[C@@H]1O	4%	-2%
CC(=O)Nc1nc2ccccc2n1CCOc1ccccc1	6%	-3%
CC(C)N(CCC(=O)c1ccc2ccccc2c1)Cc1ccccc1	13µM*	?
COc1ccc(NC(=O)CSc2nc3ccccc3c3nc4ccccc4n23)cc1	.	-1%
Cc1ccccc1CNc1ncnc2c1ncn2[C@@H]1O[C@@H](CO)[C@H](O)[C@@H]1O	9%	-4%
O=C(NCCN1CCOCC1)c1ccc(-n2c(=O)c(=O)[nH]c3ccccc32)cc1	.	0%
CCOc1cc(NC(=S)Nc2ccccc2)c(OCC)cc1NC(=O)c1ccc(OC)cc1	25µM*	-25%
Nc1nc(Cl)nc2c1ncn2[C@@H]1O[C@@H](CO)[C@@H](O)[C@H]1O	1%	-3%
CCOC(=O)c1ccc(N2CSC3=C(C#N)C(c4cccs4)CC(=O)N3C2)cc1 (centres undefined)	-26%	-12%
CCOc1ccccc1N1CCN(c2nc3ccccc3nc2C(C#N)C(=O)OC)CC1 (centres undefined)	-17%	9%
Cc1ccc(N2CSC3=C(C#N)C(c4cccs4)CC(=O)N3C2)cc1 (centres undefined)	13µM*	-17%
O=C(NCc1ccc2[nH]c3c(c2c1)CCCC3)N1CCOCC1	-6%	-5%
COc1cccc(CC(=O)N2CCc3nc(-c4ccc(OC)cc4C)c4c(c3C2)CO[C@@H](c2ccccc2)C4)c1	.	-4%[11.4 µM]
Cn1cccc1/C=N/n1c(-c2ccccc2)n[nH]c1=S	-13%	0%
COc1c2c(nc3ccccc13)O[C@@H]([C@@](C)(O)CO)C2	6%	5%
N[C@H](Cc1ccc(F)cc1)C(=O)O	-10%	-2%
CC(=O)O[C@@H]1[C@H]([N+]2(C)CCCCC2)C[C@@H]2[C@@H]3CC[C@@H]4C[C@@H](OC(C)=O)[C@H]([N+]5(C)CCCCC5)C[C@@]4(C)[C@H]3CC[C@]21C	9%	5%
COC(=O)[C@](C)(N)Cc1ccc(O)cc1	-8%	-4%
SMILES	15-hLO-2 inh	12-hLO inh
CCCCc1nc2c(c3c1C[C@H](C)OC3)CN(S(=O)(=O)c1ccccc1C(=O)OC)CC2	.	-2%[11.4 µM]
O=C(NC(=S)Nc1ccccc1)c1ccc(-c2ccccc2)cc1	.	0%
CC(C)Nc1oc(-c2ccccc2)nc1-c1cccc2ccccc12	.	0%
COC(=O)C1=C(C(=O)OC)[C@@H]2N(C)c3ccccc3[C@@]23C[C@@H](CO)N(C(=O)c2cc(C)oc2C)C3=N1	.	0%[11.4 µM]
Nc1nc2c(s1)CCc1c-2cnn1-c1ccccc1	1µM*	?
O=C(/C=C/c1ccc(O)c(O)c1)OCCc1ccccc1	10µM*	?
N#CC1=C2SCN(Cc3ccco3)CN2C(=O)CC1c1ccccc1F (centres undefined)	?	-1%
CC(C)NS(=O)(=O)c1ccc(NC(=S)NC(=O)c2ccc(-c3ccccc3)cc2)cc1	20µM*	?
CCCCc1nc2c(c3c1C[C@H](C)OC3)CN(C(=O)c1cccnc1)CC2	.	0%[11.4 µM]
CCOC(=O)c1c(-c2ccc(C)o2)csc1NC(=S)NC(=O)N(C)C	25µM*	?
CC(C)N1C(=O)CC(Nc2ccc(N3CCOCC3)cc2)C1=O (centres undefined)	25µM*	?
CC(CN(C)C)NC(=O)c1ccc(-n2c(=O)c(=O)[nH]c3ccccc32)cc1 (centres undefined)	.	-5%
O=c1c2ccccc2sn1-c1ccccc1	1.3µM*	13µM*
COC(=O)CCCC1=CC2=C(c3ccccc3)C(=O)C(C)(OC(=O)C3CCCC3)C(=O)C2=CN1CCCOC(C)C (centres undefined)	.	13%[11.4 µM]
Cc1cccc(N2CCN(C(=O)Cn3sc4nc(C)cc(C)c4c3=O)CC2C)c1 (centres undefined)	1µM*	?
CCCCC=O	1%	9%
CCOC(=O)C1=C(C)N=C2c3ccccc3C(=O)C2C1c1ccc(Cl)cc1 (centres undefined)	-14%	-12%
